Laboratory results taken from PubChem BioAssay (NCATS).
Results filed as inconclusive are left out. Activity calls are given as the source filed them. Calls come from the whole dose curve; as a rule, active = well fitted inhibition curve with a large enough effect; inconclusive = small, poorly fitted or top-dose-only effect; inactive = flat fitted curve, though single readings scatter.
Potency is the fitted concentration of half-maximal effect.

What follows are compounds tested on DIV14 (assay: qHTS profiling for inhibitors of Plasmodium falciparum proliferation (AID 504749; note: nearly all actives have a fitted effect of over 60% in size)). Conditions: P. falciparum in erythrocytes, SYBR Green DNA, 72 h; series mostly up to 28.7 µM.
In short: (§1)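 SYBR Green fluorescence (ex 485 nm, em 535 nm) reports parasite DNA after 72 h compound exposure of infected red cells at 0.3% parasitemia, 2.5% hematocrit; signal normalized to 0.29 uM artemisinin and vehicle wells.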
With `O=C(Nc1cccc(C(F)(F)F)c1)c1cc(Br)cc(Br)c1O` the Potency was 13.5 µM (active).
With `CC(=O)Oc1cc(C)c(OC(C)=O)c2ccccc12` the Potency was 6.01 µM (active).
With `CCCCCCOc1ccc(C(=N)N(CCCC)CCCC)c2ccccc12` the Potency was 12 µM (active).
For `C=C1C(=CC=C2CCC[C@@]3(C)[C@@H]2CC[C@H]3[C@H](C)CCCC(C)C)C[C@@H](O)C[C@@H]1O`, the Potency was “inactive”.
`Cc1cn([C@H]2C[C@H](O)[C@@H](CO)O2)c(=O)[nH]c1=O` was tested, and the Potency was “inactive”.
With `CN(C)CCCN1c2ccccc2C(C)(C)c2ccccc21` the Potency was 8.49 µM (active).
With `O=CCCCC=O` the Potency was “inactive”.
For `CC(C)=O`, the Potency was “inactive”.
For `CCOC(=O)C1=C(C)NC(C)=C(C(=O)OCC)C1c1ccccc1C=CC(=O)OC(C)(C)C`, the Potency was 12 µM (active).
In the case of `COc1cc(-c2ccc(-[n+]3nc(-c4ccccc4)nn3-c3ccc([N+](=O)[O-])cc3)c(OC)c2)ccc1-[n+]1nc(-c2ccccc2)nn1-c1ccc([N+](=O)[O-])cc1`, the Potency was 12 µM (active).
In the case of `Clc1cc(Cl)c(OCC#CI)cc1Cl`, the Potency was 9.53 µM (active).
`C#C[C@]1(O)CC[C@H]2[C@@H]3CCC4=CCCC[C@@H]4[C@H]3C(=C)C[C@@]21CC` was tested, and the Potency was “inactive”.
`COC(=O)C1=C(C#N)NC(C)=C(C(=O)OC(C)C)C1c1cccc([N+](=O)[O-])c1` (stereo unspecified) was tested, and the Potency was 7.57 µM (active).
`CC1=C(/C=C/C(C)=C/C=C/C(C)=C/CO)C(C)(C)CCC1` was tested, and the Potency was 12 µM (active).
For `O=C(Nc1ccc(Br)cc1)c1cc(Br)c(Br)s1`, the Potency was 10.7 µM (active).
`O=C1CSC2(CCN(CCCN3c4ccccc4Sc4ccc(Cl)cc43)CC2)N1` was tested, and the Potency was 15.1 µM (active).
In the case of `CCCCC(CC)COC(=O)CC(C(=O)OCC(CC)CCCC)S(=O)(=O)O` (stereo unspecified), the Potency was “inactive”.

Each compound was assayed on DIV17 in the same assay as above. Conditions: P. falciparum in erythrocytes, SYBR Green DNA, 72 h; series mostly up to 28.7 µM.
In short: as §1
With `CCN(CC)CCOc1ccc(-c2nc3cc(Cl)ccc3s2)cc1` the Potency was 15.1 µM (active).
`O=C(Nc1cccc(C(F)(F)F)c1)c1cc(Br)cc(Br)c1O` was tested, and the Potency was 13.5 µM (active).
With `CC(=O)Oc1cc(C)c(OC(C)=O)c2ccccc12` the Potency was 6.75 µM (active).
In the case of `CCCCCCOc1ccc(C(=N)N(CCCC)CCCC)c2ccccc12`, the Potency was 12 µM (active).
For `Cc1cn([C@H]2C[C@H](O)[C@@H](CO)O2)c(=O)[nH]c1=O`, the Potency was “inactive”.
In the case of `CN(C)CCCN1c2ccccc2C(C)(C)c2ccccc21`, the Potency was 4.78 µM (active).
With `CC(C)=O` the Potency was “inactive”.
With `CCOC(=O)C1=C(C)NC(C)=C(C(=O)OCC)C1c1ccccc1C=CC(=O)OC(C)(C)C` the Potency was 15.1 µM (active).
`COc1cc(-c2ccc(-[n+]3nc(-c4ccccc4)nn3-c3ccc([N+](=O)[O-])cc3)c(OC)c2)ccc1-[n+]1nc(-c2ccccc2)nn1-c1ccc([N+](=O)[O-])cc1` was tested, and the Potency was 15.1 µM (active).
`Clc1cc(Cl)c(OCC#CI)cc1Cl` was tested, and the Potency was 13.5 µM (active).
In the case of `CN1C(=O)CN2CCc3ccccc3C2c2cc(Cl)ccc21` (stereo unspecified), the Potency was 6.01 µM (active).
In the case of `C#C[C@]1(O)CC[C@H]2[C@@H]3CCC4=CCCC[C@@H]4[C@H]3C(=C)C[C@@]21CC`, the Potency was “inactive”.
For `COC(=O)C1=C(C#N)NC(C)=C(C(=O)OC(C)C)C1c1cccc([N+](=O)[O-])c1` (stereo unspecified), the Potency was 13.5 µM (active).
With `CC(C)N=c1cc2n(-c3ccc(Cl)cc3)c3ccccc3nc-2cc1Nc1ccc(Cl)cc1` the Potency was “inactive”.
For `CC1=C(/C=C/C(C)=C/C=C/C(C)=C/CO)C(C)(C)CCC1`, the Potency was 16.9 µM (active).
For `O=C1CSC2(CCN(CCCN3c4ccccc4Sc4ccc(Cl)cc43)CC2)N1`, the Potency was 15.1 µM (active).
With `CC1=C(/C=C/C(C)=C/C=C/C(C)=C/C=C/C=C(C)/C=C/C=C(C)/C=C/C2=C(C)C(=O)CCC2(C)C)C(C)(C)CCC1=O` the Potency was “inactive”.
In the case of `CCCCC(CC)COC(=O)CC(C(=O)OCC(CC)CCCC)S(=O)(=O)O` (stereo unspecified), the Potency was “inactive”.

These compounds were tested on DIV30 in the same assay as above. Conditions: P. falciparum in erythrocytes, SYBR Green DNA, 72 h; series mostly up to 28.7 µM.
In short: as §1
`CCN(CC)CCOc1ccc(-c2nc3cc(Cl)ccc3s2)cc1` was tested, and the Potency was “inactive”.
In the case of `O=C(Nc1cccc(C(F)(F)F)c1)c1cc(Br)cc(Br)c1O`, the Potency was 13.5 µM (active).
With `C=C1C(=CC=C2CCC[C@@]3(C)[C@@H]2CC[C@H]3[C@H](C)CCCC(C)C)C[C@@H](O)C[C@@H]1O` the Potency was “inactive”.
With `Cc1cn([C@H]2C[C@H](O)[C@@H](CO)O2)c(=O)[nH]c1=O` the Potency was “inactive”.
For `CC(C)=O`, the Potency was “inactive”.
`O=C(O)c1cc(=O)c2c3nc4ccccc4oc-3cc(=O)c2[nH]1` was tested, and the Potency was “inactive”.
For `CCOC(=O)C1=C(C)NC(C)=C(C(=O)OCC)C1c1ccccc1C=CC(=O)OC(C)(C)C`, the Potency was 13.5 µM (active).
`COc1cc(-c2ccc(-[n+]3nc(-c4ccccc4)nn3-c3ccc([N+](=O)[O-])cc3)c(OC)c2)ccc1-[n+]1nc(-c2ccccc2)nn1-c1ccc([N+](=O)[O-])cc1` was tested, and the Potency was 12 µM (active).
For `C#C[C@]1(O)CC[C@H]2[C@@H]3CCC4=CCCC[C@@H]4[C@H]3C(=C)C[C@@]21CC`, the Potency was “inactive”.
For `COC(=O)C1=C(C#N)NC(C)=C(C(=O)OC(C)C)C1c1cccc([N+](=O)[O-])c1` (stereo unspecified), the Potency was 10.7 µM (active).
For `CC(C)N=c1cc2n(-c3ccc(Cl)cc3)c3ccccc3nc-2cc1Nc1ccc(Cl)cc1`, the Potency was “inactive”.
`NC1C2CN(c3nc4c(cc3F)c(=O)c(C(=O)O)cn4-c3ccc(F)cc3F)CC12` (stereo unspecified) was tested, and the Potency was “inactive”.
`O=C1CSC2(CCN(CCCN3c4ccccc4Sc4ccc(Cl)cc43)CC2)N1` was tested, and the Potency was 15.1 µM (active).
In the case of `CC1=C(/C=C/C(C)=C/C=C/C(C)=C/C=C/C=C(C)/C=C/C=C(C)/C=C/C2=C(C)C(=O)CCC2(C)C)C(C)(C)CCC1=O`, the Potency was “inactive”.
For `CCCCC(CC)COC(=O)CC(C(=O)OCC(CC)CCCC)S(=O)(=O)O` (stereo unspecified), the Potency was “inactive”.
In the case of `O=S(=O)(O)c1cc(O)c2c(N=Nc3ccc(Nc4ccccc4)c4c(S(=O)(=O)O)cccc34)cc(S(=O)(=O)O)cc2c1`, the Potency was “inactive”.
